# According to the supplement of paper PMC3414501:
# Structures can show the parent of a compound that is named as a salt.
# System: S. cerevisiae AD1-9 (efflux-pump deficient), vegetative growth in YPD
# Test: growth sensitivity score (doubling time z-score vs DMSO controls); higher = slower growth, strongly negative scores also mark growth inhibition (complete suppression), active = hit call of the paper; in the data active = 2 or more and inactive = the rest
# Outline: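 Yeast (Saccharomyces cerevisiae BY4741 and AD1-9) was grown in rich medium in microtiter plates from a starting OD600 of 0.065, with optical density read every 15 min over 24 hours. The growth sensitivity score was the difference between compound and solvent-only means, divided by the solvent-only standard deviation. Every experiment had eight solvent-only wells.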
row,SMILES,growth sensitivity score
1,"Nc1ncnc2c1ncn2[C@@H]1O[C@H](CO)C[C@@H]1O [3-Deoxydenosine] (stock concentration (mM, diluted 1:100): 10)",110 (active)
2,"CN1CCN(c2c(F)cc3c(=O)c(C(=O)O)cn4c3c2SCC4)CC1 [Rufloxacin hydrochloride] (stock concentration (mM, diluted 1:100): 10)",17.4 (active)
3,"CC[C@H](C)C(=O)O[C@H]1C[C@H](O)C=C2C=C[C@H](C)[C@H](CC[C@@H](O)C[C@@H](O)CC(=O)O)[C@H]21 [Pravastatin sodium] (stock concentration (mM, diluted 1:100): 9.5)",13.6 (active)
4,"Cn1nnc2c(C(N)=O)ncn2c1=O [Temozolomide] (stock concentration (mM, diluted 1:100): 10)",-0.09 (inactive)
5,"Cc1nc2n(c(=O)c1CCN1CCC(c3noc4cc(F)ccc34)CC1)CCCC2 [Risperidone] (stock concentration (mM, diluted 1:100): 10)",-2.71
6,"C[N+]1(C)CCC(OC(=O)C(O)(c2ccccc2)C2CCCC2)C1 (centres undefined) [Glycopyrrolate] (stock concentration (mM, diluted 1:100): 10)",-0.14 (inactive)
7,"NNCCc1ccccc1 [Phenelzine sulfate salt] (stock concentration (mM, diluted 1:100): 10)",-0.66 (inactive)
8,"CN1[C@@H](CC(=O)c2ccccc2)CCC[C@H]1C[C@H](O)c1ccccc1 [Lobeline hydrochloride] (stock concentration (mM, diluted 1:100): 10)",-1.96 (inactive)
9,"CC(=O)O[C@H]1C[C@@H]2CC[C@@H]3[C@H](CC[C@@]4(C)[C@H]3C[C@H]([N+]3(C)CCCCC3)[C@@H]4OC(C)=O)[C@@]2(C)C[C@@H]1N1CCCCC1 [Vecuronium bromide] (stock concentration (mM, diluted 1:100): 10)",-5.36
10,"Cc1ccsc1C(=CCCN1CCC[C@@H](C(=O)O)C1)c1sccc1C [Tiagabine hydrochloride] (stock concentration (mM, diluted 1:100): 9.1)",0.07 (inactive)
11,"CNCC[C@H](Oc1cccc2ccccc12)c1cccs1 [Duloxetine hydrochloride] (stock concentration (mM, diluted 1:100): 8.9)",33.3 (active)
12,"O=C(CCNNC(=O)c1ccncc1)NCc1ccccc1 [Nialamide] (stock concentration (mM, diluted 1:100): 10)",-0.06 (inactive)
13,"CN1CC(=O)N2[C@H](c3ccc4c(c3)OCO4)c3[nH]c4ccccc4c3C[C@@H]2C1=O [Tadalafil] (stock concentration (mM, diluted 1:100): 10)",-2.54
14,"CS(=O)(=O)c1ccc(-c2cc(Br)sc2-c2ccc(F)cc2)cc1 (stock concentration (mM, diluted 1:100): 10)",8.97 (active)
15,"O=C(O)CCc1nc(-c2ccccc2)c(-c2ccccc2)o1 [Oxaprozin] (stock concentration (mM, diluted 1:100): 10)",5.72 (active)
16,"CCN(CC)CC1CCCCN1CC(=O)N1c2ccccc2C(=O)Nc2cccnc21 (centres undefined) [Otenzepad] (stock concentration (mM, diluted 1:100): 10)",-1.89 (inactive)
17,"CCOC(=O)c1ccc(OC(=O)CCCCCNC(=N)N)cc1 [Gabexate mesylate] (stock concentration (mM, diluted 1:100): 7.7)",10.8 (active)
18,"COC(=O)C1=C(C)NC(C)=C(C(=O)OC)C1c1ccccc1[N+](=O)[O-] [Nifedipine] (stock concentration (mM, diluted 1:100): 10.7)",60 (active)
19,"COc1cc(C)c(Cc2cnc(N)nc2N)cc1OC [Ormetoprim] (stock concentration (mM, diluted 1:100): 10)",-2.46
20,"Nc1nc2ccc(OC(F)(F)F)cc2s1 [Riluzole] (stock concentration (mM, diluted 1:100): 9.9)",15.4 (active)
21,"CNCCCC12CCC(c3ccccc31)c1ccccc12 [Maprotilline hydrochloride] (stock concentration (mM, diluted 1:100): 10)",86.6 (active)
22,"Cc1ccnc2c1NC(=O)c1cccnc1N2C1CC1 [Viramune] (stock concentration (mM, diluted 1:100): 10)",-1.4 (inactive)
23,"COc1nc(C)nc(Cl)c1NC1=NCCN1 [Moxonidine hydrochloride] (stock concentration (mM, diluted 1:100): 9.2)",-1.22 (inactive)
24,"CCCc1nc(C)c2c(=O)nc(-c3cc(S(=O)(=O)N4CCN(CC)CC4)ccc3OCC)[nH]n12 [Vardenafil citrate] (stock concentration (mM, diluted 1:100): 7.2)",0.43 (inactive)
25,"CN1[C@@H]2CC[C@H]1C[C@@H](OC(=O)c1c[nH]c3ccccc13)C2 [Tropisetron hydrochloride] (stock concentration (mM, diluted 1:100): 7.7)",-2.07
26,"COc1cc(C(=O)NC2CCCNC2)cc(OC)c1OC (centres undefined) [Troxipide] (stock concentration (mM, diluted 1:100): 10.1)",-0.49 (inactive)
27,"CC(C)(C)NC(=O)[C@@H]1CN(Cc2cccnc2)CCN1C[C@@H](O)C[C@@H](Cc1ccccc1)C(=O)N[C@H]1c2ccccc2C[C@H]1O [Indinavir sulphate] (stock concentration (mM, diluted 1:100): 8.6)",-2.58
28,"CC(=O)SCC(Cc1ccccc1)C(=O)NCC(=O)OCc1ccccc1 (centres undefined) [Acetorphan] (stock concentration (mM, diluted 1:100): 10)",22.1 (active)
29,"O=C1C(c2c(O)[nH]c3ccccc23)=Nc2ccccc21 [Indarubicin] (stock concentration (mM, diluted 1:100): 10)",-1.23 (inactive)
